In PubChem BioAssay AID2253 (Southern Research Specialized Biocontainment Screening …, 2010):
Out of some 2,200 compounds screened, about 1,300 (59%) were called active. So high a share suggests a set chosen from earlier hits. Not all results are given here. Entries with a potency or affinity are not part of this list. Unmarked numbers belong to inactive results. How the calls were made is not given here.

test: human monocytic cell viability reduction – S. typhimurium screen hits, cytotoxicity control for Salmonella PhoP regulon inhibitors, dose response (AID 2253); details: THP-1 viability, CellTiter-Glo luminescence, 72 h; series mostly up to 50 µM; viability: at the top concentration

Row | Structure (SMILES) | viability | outcome
1 | Cn1cccc1C(=O)OCc1csc(-c2ccccc2)n1 | 92.6% | –
2 | N#CC1(C#N)COC23CCCCC2C1(C#N)C(=N)O3 (configuration not stated) | 109% | –
3 | Cc1nc(C(=O)Nc2ccc(Cl)cc2)nn1-c1ccc([N+](=O)[O-])cc1 | 80.2% | –
4 | O=C(NC(CO)Cc1ccc([N+](=O)[O-])cc1)C(Cl)Cl (configuration not stated) | 82.4% | –
5 | Cc1ccc(NC(=O)C2CC(=O)NC(N3CCCCC3)=N2)cc1Cl (configuration not stated) | 97.1% | –
6 | CCOC(=O)C1(S(=O)(=O)c2ccccc2)CCN(Cc2ccc(Cl)cc2)CC1 | 101% [at 25 µM] | –
7 | CCN(CC)C(=O)CP(=O)(c1ccccc1)c1ccccc1 | 89.9% | –
8 | CCn1c2ccccc2c2cc(NC(=O)C(C)Oc3ccccc3)ccc21 (configuration not stated) | 85.2% | –
9 | O=C(CCNS(=O)(=O)c1cccc2nsnc12)NCc1cccs1 | 96.8% | –
10 | O=C(OCC1COc2ccccc2O1)c1ccccc1F (configuration not stated) | 105% | –
11 | CCC1C2CN(C(C)=O)CC=C2C(C#N)=C(N)C1(C#N)C#N (configuration not stated) | 107% | –
12 | O=C(CCCN1C(=O)CCC1=O)Nc1ccc2c(c1)OCCO2 | 87.8% | –
13 | CCCNC(=O)CSc1nnc(C)s1 | 103% | –
14 | CC(=O)Nc1cccc(OC(=O)c2ccoc2C)c1 | 104% | –
15 | CO/N=C(/C(=O)N[C@@H]1C(=O)N2C(C(=O)O)=CCS[C@H]12)c1cnc(N)s1 | 111% | –
16 | COc1ccc(-c2ccccc2)cc1NCc1ccccc1C | 83.1% | –
17 | CCOC(=O)Cc1ccc2sc(-c3ccccc3)nc2c1 | 82.3% | –
18 | CC(C)NC(=O)CSc1nc(N)c(NC(=O)c2ccccc2F)c(=O)[nH]1 | 101% | –
19 | COC(=O)Cc1c(C)nc2nc(NCc3ccc(Cl)cc3)[nH]n2c1=O | 92% | –
20 | CN1c2ccccc2C(O)=C(C(=O)Nc2ccccc2)S1(=O)=O | 81.3% | –
21 | O=C(O)CCCCCN1C(=O)c2ccc(C(=O)O)cc2C1=O | 92.1% | –
22 | CC(=O)N1N=C(c2ccco2)CC1c1ccc(Br)cc1 (configuration not stated) | 95.1% | –
23 | CCOC(=O)CN(C)Cc1c[nH]c2ccccc12 | 95.1% | –
24 | O=C(c1ccccc1S(=O)(=O)NCc1ccccc1)N1CCCC1 | 83.8% | –

Row | Structure (SMILES) | viability | outcome
25 | CN(C)CCOC(=O)Cc1ccc(Cl)cc1 | 106% | –
26 | O=C(c1cccnc1Nc1ccc2c(c1)CCC2)N1CCOCC1 | 87.5% | –
27 | O=C(NCc1ccco1)c1ccc(Br)s1 | 99.7% | –
28 | Cn1c(=O)n(CC(=O)Nc2ccccc2)c2ccccc21 | 98.8% | –
29 | O=C(/C=C/c1ccccc1)N/C(=C/c1ccccc1)C(=O)N1CCOCC1 | 91.7% | –
30 | CN(C)c1ccnc(-n2cccc2/C=N/OCc2ccccc2)c1C#N | 84.2% | –
31 | COC(=O)c1sc2nc(CSc3nc4ccc(C)cc4[nH]3)[nH]c(=O)c2c1C | 90.8% | –
32 | CCc1cccc2c(C#N)cn(CC(=O)NCCOC)c12 | 98.8% | –
33 | CN1CCN(c2c(F)cc3c(=O)c(C(=O)O)cn4c3c2SCC4)CC1 | – | inactive
34 | S=c1nc(-c2ccccc2)oc2c1CCCC2 | 93.2% | –
35 | COc1ccc(-c2ccc(C#N)c(SCC(=O)NCCc3ccccc3)n2)cc1OC | 85.9% | –
36 | CCC(CC)C(=O)NCCc1ccc(OC)cc1 | 84.2% | –
37 | CCOC(=O)c1ccc2c(c1)C(=O)N(C1CCCCC1)C2=O | 101% | –
38 | N#CC1=C(S)N(c2ccccc2)C(c2ccc(-c3ccccc3Cl)o2)NC1=O (configuration not stated) | 92.5% | –
39 | O=c1c2ccccc2nnn1Cc1ccccn1 | 88.6% | –
40 | CCOC(=O)N1CCN(C(=O)c2cn(CC(C)C)c(=O)c3c2c2ccccc2n3C)CC1 | 92% | –
41 | N#CCOC(=O)c1sccc1-n1cccc1 | 98% | –
42 | Cc1cc(C)c(C#N)c(SCc2cn3ccccc3n2)n1 | 86.7% [at 25 µM] | –
43 | CCN(CC)c1nc2n(c(=O)n1)CCO2 | 87% | –
44 | COC(=O)Cc1c(O)ccn(Cc2ccc(F)cc2)c1=O | 93.3% | –
45 | CC1CCN(C(c2cc3cc4c(cc3[nH]c2=O)OCO4)c2nnnn2CC2CCCO2)CC1 (configuration not stated) | 90% | –
46 | CCOC(=O)C1CCCN(C(=O)Cc2ccc(Cl)cc2)C1 (configuration not stated) | 93.5% | –
47 | COCC(=O)N=Nc1c(O)[nH]c2ccccc12 | 93.8% | –
48 | Cc1ccc(N(CC(=O)N/N=C/c2ccco2)S(=O)(=O)c2ccccc2)cc1 | 80.2% | –

Row | Structure (SMILES) | viability | outcome
49 | C=CCn1c(C)cc(C(=O)CSc2nc(N)cc(N)n2)c1C | 82.7% | –
50 | O=C(O)CC(NC(=S)NCc1ccccc1)C(=O)O (configuration not stated) | 86.3% | –
51 | COc1c(/C=N/Nc2nc(N3CCCCC3)nc(N3CCCCC3)n2)cccc1[N+](=O)[O-] | 90.2% | –
52 | CCCCN(C(=O)NC(=O)Nc1nc2ccc(OC)cc2s1)S(C)(=O)=O | 83.8% | –
53 | CCOc1ccc(NC(=O)CCC(=O)n2nc(C)cc2C)cc1 | 95.3% | –
54 | CCOc1ccc(Nc2nc(NCCN3CCOCC3)nc(OC)n2)cc1 | 81.4% | –
55 | CNc1nc(Sc2ccccc2)cc(C(F)(F)F)n1 | 80.4% | –
56 | Cc1ccc(/C(O)=C2\C(=O)C(=O)N(CC(C)O)C2c2cccc(F)c2)cc1 (configuration not stated) | 96.5% | –
57 | CCOC(=O)CCCc1c[nH]c2ccccc12 | 91% | –
58 | NC(=O)CCc1c[nH]c2ccccc12 | 96.8% | –
59 | CC1COc2c(N3CCN(C)CC3)c(F)cc3c(=O)c(C(=O)O)cn1c23 (configuration not stated) | 84.5% | –
60 | Cn1ncc(N=Cc2ccccc2O)c1C(=O)Nc1ccccc1 | 93% | –
61 | CCOC(=O)c1c(/N=C/c2ccc(O)cc2O)sc2c1CCC2 | 82.9% | –
62 | CCCc1ccc(C(=O)CCC(=O)O)cc1 | 88.6% | –
63 | CCOC(=O)c1ccccc1C(=O)N1CCOCCOCCOCC1 | 93.6% | –
64 | COc1ccccc1N1CCN(C(=O)CSc2nc3ccccc3o2)CC1 | 80.6% | –
65 | COc1ccc(C2C(C#N)=C(N)OC3=C2C(=O)CCC3)cc1Cn1cc([N+](=O)[O-])cn1 (configuration not stated) | 80.3% | –
66 | CCOC(=O)c1[nH]c2ccccc2c1NC(=O)C(C)(C)C | 94.1% | –
67 | Cc1ccc2nc(SCC(=O)c3c(C)[nH]c4ccccc34)[nH]c2c1 | 98.8% [at 25 µM] | –
68 | CNC(=O)CSc1nnc(-c2cccnc2)n1CCc1ccccc1 | 108% | –
69 | CCCCC1CCC(C(=O)Nc2ccccc2)CC1 (configuration not stated) | 97.9% | –
70 | Cc1cccc(NC(=O)c2ccc(Cn3cc(C(F)(F)F)ccc3=O)cc2)c1 | 83% | –
71 | Cn1cnnc1SCC(=O)Nc1cccc(C(=O)O)c1 | 93.3% | –
72 | S=C(c1ccc2c(c1)OCO2)N1CCCC1 | 97.4% | –

Row | Structure (SMILES) | viability | outcome
73 | c1ccc(-c2ncnc3nc4n(c23)CCC4)cc1 | 107% | –
74 | Cc1c(Cl)cccc1NC(=O)CSc1ncnc2c1cnn2CCc1ccccc1 | 95.6% | –
75 | COC(=O)C1C(O)C(C)C(O)C(C)(O)/C=C\C=C(/C)C(=O)Nc2c(C)c(OC(C)=O)c3c(c2O)C(=O)C(C)=C2OCOC(=C23)/C(C)=C/C(C)(O)C(O)C(C)C1O (configuration not stated) | 91.6% | –
76 | CCSc1nnc(NC(=O)Cc2cccc(OC)c2)s1 | 96.9% | –
77 | CNc1nnc(-c2cccc(N(C)C)c2)s1 | 82.4% | –
78 | O=C(COc1ncnc2sccc12)N1CCN(S(=O)(=O)c2ccc(Cl)cc2)CC1 | 94.2% | –
79 | C=CCOc1ccccc1CNCCCN1CCOCC1 | 87.5% | –
80 | COc1cccc(OCC(O)CN2CCN(c3ccccn3)CC2)c1 (configuration not stated) | 98.9% | –
81 | COc1ccc(OC)c(NC(=S)NCCCN2CCOCC2)c1 | 91.4% | –
82 | Cc1ccc(NC(=S)NCCc2ccccc2)c(C)c1 | 80.4% | –
83 | O=C(O)c1cc(NCc2ccc3c(c2)OCO3)ccc1N1CCOCC1 | 99.6% | –
84 | c1ccc(Cn2nnc3c(NCc4ccc5c(c4)OCO5)nc(C4CC4)nc32)cc1 | 115% | –
85 | CCOc1ccc(N/C=C/C(=O)c2ccc(OC)cc2)c([N+](=O)[O-])c1 | 88% | –
86 | COc1ccc(NC(=O)CN2CCCCC2)c([N+](=O)[O-])c1 | 88.2% | –
87 | CCCc1nnc(NC(=O)c2cn(CC)c3cc(N4CCN(C)CC4)c(F)cc3c2=O)s1 | 98.7% | –
88 | Cc1nc(SCC(=O)NC(C)c2ccccc2)c2oc3ccccc3c2n1 (configuration not stated) | 99.9% | –
89 | CCCn1c(SCC(=O)NCCc2ccccc2)nnc1-c1cccnc1 | 102% | –
90 | Cn1ccnc1C(O)c1ccc(OCc2ccccc2)cc1 (configuration not stated) | 94.7% | –
91 | CCOC(=O)c1c(N)ssc1=S | 94.8% | –
92 | O=S1(=O)CC(O)C(Nc2ccccc2Cl)C1 (configuration not stated) | 94.2% | –
93 | NC(=O)c1c(N)sc2c1CCCCC2 | 110% | –
94 | O=C(Nc1cnn(Cc2ccc(F)cc2)c1)c1cnccn1 | 100% | –
95 | O=C(Nc1cnc2ccccc2c1)N1CCOCC1 | 94.5% | –
96 | CC(C)(C)n1ncc2c(=O)n(CC(=O)Nc3ccc4c(c3)OCO4)cnc21 | 83.4% | –

Row | Structure (SMILES) | viability | outcome
97 | CC(C)n1cc(C(=O)N2CCCC(N3CCN(c4ccc(F)cc4)CC3)C2)cn1 (configuration not stated) | 96.6% | –
98 | O=[N+]([O-])c1ccc(N2CCN(CCOc3nonc3-c3ccccc3)CC2)c(Cl)c1 | 97.4% | –
99 | Cc1ccc(-n2nnnc2SCC(=O)Nc2ncc(Cc3ccccc3Cl)s2)cc1 | 104% | –
100 | Cc1ccc(NS(=O)(=O)c2ccc(N3C(=O)CCC3=O)cc2)cc1 | 81.5% | –
101 | CCC(CC)C(=O)N1c2ccc(F)cc2CCC1C (configuration not stated) | 88.7% | –
102 | CCOC(=O)N1CCN(C(=O)c2cn(CC)c3cc(N4CCN(C)CC4)c(F)cc3c2=O)CC1 | 95% | –
103 | Nc1[nH]c(=O)ncc1F | 104% | –
104 | O=C(NCCc1cn2ccccc2n1)c1ccccc1F | 86.2% | –
105 | Cc1nnc(NC(=O)CSc2ncnc3scc(-c4ccccc4)c23)s1 | 100% | –
106 | CC(C)CCn1c(SCC(=O)N2CC(=O)Nc3ccccc32)nc2scc(-c3cccs3)c2c1=O | 94.8% | –
107 | COC(=O)c1ccc(NC(=S)Nc2ccc3ccccc3c2)cc1 | 82.9% | –
108 | COC(=O)c1ccccc1Oc1cnc2ccccc2n1 | 95.5% | –
109 | COc1ccc(/C=N/NC(=O)CC(=O)NCc2cccnc2)cc1 | 90.9% | –
110 | CC(=O)N1CCN(c2cc3c(cc2F)c(=O)c(C(=O)O)cn3C2CC2)CC1 | 103% | –
111 | CC(=O)c1sc(NC(=O)COc2ccc([N+](=O)[O-])cc2)nc1C | 92.2% | –
112 | Cn1c(CO)cnc1SCc1ccc([N+](=O)[O-])cc1 | 90.9% | –
113 | CCOC(=O)CC(=O)CSc1nc2c(c(C)c1C#N)CCC2 | 92.9% | –
114 | Cc1cc2c(c(=O)n1C)C(Cc1ccccc1)C(C#N)=C(N)O2 (configuration not stated) | 96.5% | –
115 | O=C1Nc2ccccc2C(O)(C(=O)N2CCCCC2)N1c1ccccc1 (configuration not stated) | 81.5% | –
116 | O=C1CC(c2ccccc2)n2ncnc2N1 (configuration not stated) | 92.4% | –
117 | NC1CCN(c2c(F)cc3c(=O)c(C(=O)O)cn(C4CC4)c3c2Cl)C1 (configuration not stated) | 93.8% | –
